# Test results as given in PubChem BioAssay (NCATS).
# Calls of active or inactive are those of the source. No stated cut-off is given here; in the data, active means potency below about 10 µM; inactive means the rest.
# Molecular target: Lysosomal acid glucosylceramidase (Homo sapiens) (UniProt P04062)
# Assay: Glucocerebrosidase-p2 (AID 348)
# Conditions: purified GBA, blue fluorogenic substrate, 40 min
# Description: Beta-glucocerebrosidase catalyzes the hydrolysis of beta-glucocerebroside to glucose and ceramide. The inherited deficiency of beta-glucocerebrosidase results in Gaucher disease, which is characterized by a wide variety of symptoms including hepatosplenomegaly, anemia, thrombocytopenia, bony lesions and bone marrow infiltration with characteristic storage cells, known as Gaucher cells. There are also forms of the disorder affecting the central nervous system. Patients with the same genotypes can manifest with diverse clinical presentations and it is believed that improper folding and trafficking of beta-glucocerbrosidase may contribute to the phenotypes observed.
# Low molecular weight molecules, acting as chaperones, may potentially restore trafficking of misfolded beta-glucocerebrosidase from the endoplasmic reticulum to the lysosomes, thereby enhancing functional lysosomal beta-glucocerebrosidase activity.
# Using normal beta-glucocerebrosidase, an assay was developed to screen for small molecule inhibitors that could potentially act as molecular chaperones on the mutant forms [developed with NIH investigator Dr. Ellen Sidransky#s laboratory]. Two pro-fluorescent substrates were chosen for two screens against a small molecule library. One beta-glucocerebrosidase assay used Resorufin beta-D-Glucopyranoside (Marker Gene Technology Inc.), generating a red fluorescent product. The second assay used […] fluorescent product. The Km for the Resorufin beta-D-Glucopyranoside and Fluorescein di-beta-D-Glucopyranoside were determined to be 71.2 uM and 855 uM, respectively. The IC50 values of Conduritol B Epoxide, a known glucocerebrosidase inhibitor, were determined to be 87.5 uM and 117 uM, respectively. The use of two difference pro-fluorescent substrates in the screens helped to eliminate false positives. All compounds were screened in a titration series resulting in AC50s (e.g., IC50s or EC50s). Data normalization and AC50 calculations were accomplished using GeneData software.
# NCGC Assay Protocol Summary
# Both enzyme and substrate were diluted in buffer composed of 50mM citric acid/KH2PO4, 10mM sodium taurocholate and 0.01% tween-20 at pH 5.9. The final concentration of the enzyme was 0.2 nM in both assays. The compound library was titrated in 7 to 15 concentrations for the primary screens with a final concentration ranging from 0.6 nM to 50 uM. This particular assay protocol is for the "blue" substrate, and it was performed in 1536-well plate format as follows:
# Blue fluorescence substrate assay:
# 1 uL substrate (final concentration of 80 uM)
# Incubate at room temperature (RT) for 40 minutes
# 3 uL stop solution (1 M NaOH and 1 M glycine in water)
# Read the plate in Viewlux plate reader (Ex=365(10) and Em=440(10)).
# Potency means the concentration at half of the fitted maximal effect.
# Lysosomal acid glucosylceramidase (Homo sapiens), sequence (P04062 whole entry, looked up): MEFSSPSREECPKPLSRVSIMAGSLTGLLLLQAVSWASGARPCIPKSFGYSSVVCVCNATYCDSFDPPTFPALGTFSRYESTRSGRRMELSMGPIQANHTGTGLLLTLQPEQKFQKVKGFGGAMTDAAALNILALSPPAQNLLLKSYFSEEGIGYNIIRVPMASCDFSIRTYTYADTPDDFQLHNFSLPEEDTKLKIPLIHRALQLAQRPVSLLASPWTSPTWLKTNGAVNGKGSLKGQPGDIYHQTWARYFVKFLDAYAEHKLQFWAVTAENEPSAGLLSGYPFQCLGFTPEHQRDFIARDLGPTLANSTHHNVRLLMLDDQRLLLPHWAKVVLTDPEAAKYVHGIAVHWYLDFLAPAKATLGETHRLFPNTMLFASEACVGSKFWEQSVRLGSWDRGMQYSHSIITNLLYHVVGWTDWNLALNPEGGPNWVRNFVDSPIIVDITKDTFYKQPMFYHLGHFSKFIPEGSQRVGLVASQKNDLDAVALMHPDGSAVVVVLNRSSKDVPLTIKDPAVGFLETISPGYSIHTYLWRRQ
row,SMILES,Potency
1,CN1CCN(c2ncc3nc(-c4cccc(C#N)c4)c(=O)n(CCc4ccccc4)c3n2)CC1,> 11.4 µM (inactive)
2,CN1CC[C@H](CN2c3ccccc3Sc3ccccc32)C1,> 11.4 µM (inactive)
3,COc1cccc(-c2nc(NCc3cccnc3)c3ccccc3n2)c1,> 11.4 µM (inactive)
4,CCNc1ncc2nc(-c3cccs3)c(=O)n(CCC#N)c2n1,> 11.4 µM (inactive)
5,COc1cccc(Nc2ncc3ncc(=O)n(Cc4ccc(F)cc4)c3n2)c1,> 11.4 µM (inactive)
6,COc1ccc(-c2nc3cnc(N4CCN(C)CC4)nc3n(CCc3ccccc3)c2=O)cc1,> 11.4 µM (inactive)
7,COc1ccc2[nH]cc(CCNc3ncnc4ccc(-c5ccccc5OC)cc34)c2c1,> 11.4 µM (inactive)
8,CN1CCN(c2ncnc3ccc(-c4cccc(C#N)c4)cc23)CC1,> 11.4 µM (inactive)
9,CCNc1ncc2nc(C)c(=O)n(CCc3ccccc3)c2n1,> 11.4 µM (inactive)
10,Cc1cnc(CNc2ncnc3ccc(-c4ccccc4C)cc23)cn1,> 11.4 µM (inactive)
11,CN(C)C(=O)c1ccc(-c2cc(NCc3ccccc3)ncn2)cc1,> 11.4 µM (inactive)
12,COc1ccc(-c2nc3cnc(Oc4cccc(Cl)c4)nc3n(C[C@H]3CCCO3)c2=O)cc1,> 11.4 µM (inactive)
13,CN(C)c1ncnc2ccc(-c3cccc(NS(C)(=O)=O)c3)cc12,> 11.4 µM (inactive)
14,COc1cccc(Nc2ncc3nc(-c4cccs4)c(=O)n(C[C@H]4CCCO4)c3n2)c1,> 11.4 µM (inactive)
15,COc1ncc2nc(-c3ccccc3)c(=O)n(CCc3ccccc3)c2n1,> 11.4 µM (inactive)
16,Nc1nc(N)c(-c2cccc(C(F)(F)F)c2)c(Cc2cccc(C(F)(F)F)c2)n1,> 11.4 µM (inactive)
17,CN1CCN(c2nc(-c3cccnc3)nc3ccccc23)CC1,> 11.4 µM (inactive)
18,O=c1c(CCc2ccccc2)nc2cnc(N3CCOCC3)nc2n1-c1ccccc1,> 11.4 µM (inactive)
19,Cn1c(=O)c(-c2ccc(Cl)cc2)nc2cncnc21,> 11.4 µM (inactive)
20,O=c1cnc2cnc(N3CCOCC3)nc2n1Cc1cccs1,> 11.4 µM (inactive)

row,SMILES,Potency
1,COc1ccc(Oc2ncc3nc(C)c(=O)n(Cc4cccs4)c3n2)cc1,> 11.4 µM (inactive)
2,COc1cccc(-c2cncnc2NCCc2c[nH]c3ccc(OC)cc23)c1,> 11.4 µM (inactive)
3,COc1ccc(CNc2ncncc2-c2ccccc2OC)c(OC)c1,> 11.4 µM (inactive)
4,O=c1cnc2cnc(OCc3ccccc3)nc2n1CCc1ccccc1,> 11.4 µM (inactive)
5,O=c1c(-c2ccccc2)nc2cnc(N3CCOCC3)nc2n1CCc1ccccc1,> 11.4 µM (inactive)
6,COc1ccc2[nH]cc(CCNc3ncnc4ccc(-c5ccoc5)cc34)c2c1,> 11.4 µM (inactive)
7,COCCn1c(=O)c(-c2ccc(F)cc2)nc2cnc(Oc3ccccc3)nc21,> 11.4 µM (inactive)
8,COc1cccc(-c2nc(N(C)C)c3ccccc3n2)c1,> 11.4 µM (inactive)
9,CNc1ncncc1-c1ccccc1CN(C)C,> 11.4 µM (inactive)
10,CN(C)C(=O)c1ccc(-c2ccc3ncnc(Nc4ccc(F)cc4)c3c2)cc1,> 11.4 µM (inactive)
11,COc1ccccc1CNc1ncnc2ccc(-c3ccc(C(=O)N(C)C)cc3)cc12,> 11.4 µM (inactive)
12,COc1ccccc1CNc1cc(-c2ccccc2CN(C)C)ncn1,> 11.4 µM (inactive)
13,CCOc1ccc2nc3cc(N=Nc4ccc(N)nc4N)ccc3c(N)c2c1,> 11.4 µM (inactive)
14,CN(C)c1ncc2nc(CCc3ccccc3)c(=O)n(Cc3cccs3)c2n1,> 11.4 µM (inactive)
15,Clc1ccccc1-c1nc(-n2ccnc2)c2ccccc2n1,> 11.4 µM (inactive)
16,COc1ccccc1CNc1ccnc(-c2cccnc2)n1,> 11.4 µM (inactive)
17,CN(C)c1nc(-c2cccc(C#N)c2)nc2ccccc12,> 11.4 µM (inactive)
18,COc1ccccc1-c1ccc2ncnc(N3CCOCC3)c2c1,> 11.4 µM (inactive)
19,COCCn1c(=O)c(CCc2ccccc2)nc2cnc(Oc3ccccc3)nc21,> 11.4 µM (inactive)
20,Cc1nc2cnc(N3CCOCC3)nc2n(CCc2ccccc2)c1=O,> 11.4 µM (inactive)
